Compound activity (PubChem)
Only some compounds are listed: those with a hit (about 5.8% of all), similar ones and a draw of the others.
Gal4-VP16 FLuc = counter-screen for ROR gamma inhibitors: Gal4-VP16 reporter; Drosophila S2 Gal4-VP16 UAS-luciferase, luminescence, 20 h; Potency, µM (series often up to 53.6 µM), inactives show top-dose activity, negative = inhibition, actives largely listed as inhibitors; actives 3.5% (n = 310,000); AID 2546;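 note: Gal4-VP16 expression switched on by copper sulfate through the metallothionein promoter; potency is the fitted concentration of half-maximal effect; % is set by controls: 0 for no effect and ±100 for the full control effect; nearly all actives have a fitted effect of over 50% in size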
TRPV1 PAM = human TRPV1 potentiation. potentiation, % at 8.33 µM. Q8NER1. AID 540277. TRPV1-expressing cells, Fluo-8 calcium influx, capsaicin EC20 potentiation. actives 0.02% (n = 320,000); in the data active = potentiation above about 80%; inconclusive = between about 30% and that limit; note: 0% is about no effect
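Cells expressing TRPV1 were dye-loaded with Fluo-8 and read kinetically: 10 s baseline, 3 min after compound (agonist portion), then 2 min after EC20 capsaicin (allosteric enhancer portion). Calcium-bound dye fluorescence at 480/520 nm.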
uPA surface inh = blocks generation of uPA at the cell surface. cell surface uPA generation assay, qHTS. actives 0.31% (n = 330,000). Potency, µM (series often up to 38.3 µM), inactives show top-dose activity change, negative = inhibition, usual class: inhibitors. AID 540303; active = well fitted inhibition curve with a large enough effect; inconclusive = small, poorly fitted or top-dose-only effect; inactive = no such curve, though single readings can be large or run the other way; tested in mouse RAW 264.7 cells; note: potency is the fitted concentration of half-maximal effect; % is set by controls: 0 for no effect and ±100 for the full control effect; nearly all actives have a fitted effect of over 55% in size
TRPV1 agonist = agonists of human vanilloid receptor 1 (TRPV1). Q8NER1. activation, % at 8.33 µM. actives 0.19% (n = 320,000). TRPV1-expressing cells, Fluo-8 calcium influx, agonist mode; in the data active = activation above about 80%; inconclusive = between about 30% and that limit; note: 0% is about no effect
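Fluo-8 calcium influx in TRPV1-expressing cells, kinetic read (ex 480/em 520 nm). Compound added and read 3 min for agonist activity, followed by capsaicin at EC20 final and 2 min further read for enhancement.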
RORgamma inh = blocks mouse ROR gamma transcriptional activity; P51450; Drosophila S2 Gal4-RORgamma UAS-luciferase reporter, 20 h; Potency, µM (highest dose often 53.6 µM), without a hit: top-dose activity change, negative = inhibition, most hits filed as inhibitors; actives 5.4% (n = 310,000); note: potency is the fitted concentration of half-maximal effect; % is set by controls: 0 for no effect and ±100 for the full control effect; nearly all actives have a fitted effect of over 60% in size
Target sequence (P51450 whole entry, looked up, the tested form may be a part): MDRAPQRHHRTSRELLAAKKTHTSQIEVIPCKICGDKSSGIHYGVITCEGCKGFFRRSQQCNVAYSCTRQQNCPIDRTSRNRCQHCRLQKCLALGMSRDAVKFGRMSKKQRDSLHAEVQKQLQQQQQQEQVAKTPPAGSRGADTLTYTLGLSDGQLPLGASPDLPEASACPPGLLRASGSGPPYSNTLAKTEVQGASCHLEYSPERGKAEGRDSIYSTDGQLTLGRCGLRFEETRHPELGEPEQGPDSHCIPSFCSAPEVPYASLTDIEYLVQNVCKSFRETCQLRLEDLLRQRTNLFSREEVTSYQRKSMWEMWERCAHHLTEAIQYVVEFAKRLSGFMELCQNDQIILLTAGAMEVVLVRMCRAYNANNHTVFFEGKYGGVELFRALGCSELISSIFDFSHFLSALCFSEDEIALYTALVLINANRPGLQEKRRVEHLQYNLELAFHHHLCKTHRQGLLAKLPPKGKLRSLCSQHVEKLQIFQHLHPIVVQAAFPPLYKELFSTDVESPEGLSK
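Using a luciferase readout, inhibitors were identified by reduced reporter activity in Drosophila cells coexpressing a copper-inducible Gal4–ROR gamma fusion and UAS-driven Photinus luciferase, incubated 20 hr after 700 uM copper sulfate.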
* marks the source's active call; other numbers are inactive results; i = inactive; ? = inconclusive; . = no result given; ! = a repeat was not active; [ ] = dose if it differs, or a comment. Unless noted, calls come from the whole dose curve; as a rule, active = well fitted curve in the direction sought with a large enough effect; inconclusive = small, poorly fitted or top-dose-only effect, or another doubt; inactive = no such curve, though single readings can be large; an effect the other way counts as inactive or inconclusive.

SMILES | Gal4-VP16 FLuc | TRPV1 PAM | uPA surface inh | TRPV1 agonist | RORgamma inh
CCOc1cccc(C(=O)NC(=S)Nc2ccc3c(c2)OCCO3)c1 | 1.2% | 16.9 | -5.9% | 8.3 | 7.94µM*
CC(=O)Oc1ccc(/C=C/C(=O)CC2OC(Oc3cc(OC(C)=O)c4c(c3)O[C@@H](c3ccc(OC(C)=O)cc3)CC4=O)C(OC(C)=O)C(OC(C)=O)C2OC(C)=O)cc1 (stereo partly specified) | 1.0% | . | . | . | 13.6%
CC1=C2[C@H](/C=C(\C)C(=O)O)CC[C@@H](C)[C@H]2CC1 | 6.3% | . | . | . | -7.7%
CCOC(=O)N1CCN(C(=S)NC(=O)c2ccc(Br)cc2)CC1 | 1.26µM* | 2.5 | 0.5% | -2.7 | 0.562µM*
COc1ccc(OCc2nnc(SCC(=O)Nc3ccc(C)cc3)o2)cc1 | -0.9% | 8.4 | -4.4% | -2.4 | -12.5%
CC(C)(C=O)C1=CC(=O)c2ccccc2C1=O | 5.01µM* | 7.7 | -10.9% | 11.0 | 14.1µM*
CCCn1c(/C=C/c2ccccc2)nc2ccccc21 | ? | -19.3 | ? | ? | 5.62µM*
CN1CC(=O)NC1=NC(=O)C12CC3CC(CC(C3)C1)C2 | 3.98µM* | -10.5 | -0.2% | 14.3 | 2.24µM*
CCOc1ccc(C(c2c(NC(=O)c3ccccc3)sc(C)c2C)N2CCN(CCO)CC2)cc1 (stereo unspecified) | ? | -10.4 | -6.9% | -4.5 | 34.0%
CCOc1ccc(C=C2SC(=O)N(CCN)C2=O)cc1 | -1.8% | . | . | . | 0.631µM*
CC1CCCO1 (stereo unspecified) | 7.4% | . | . | . | 17.0%
O=C(Nc1ccc(Nc2ccccc2)cc1)c1ccc(Cl)cc1 | . | . | -1.4% | . | .
COc1cccc(C2=Nn3c(nnc3-c3cc(OC)cc(OC)c3)SC2)c1 | -7.4% | . | . | . | -8.3%
CC(Oc1ccccc1)C(=O)Nc1nc2c(s1)C(=O)CC(C)(C)C2 (stereo unspecified) | -6.9% | 22.9 | -1.4% | 2.0 | 41.7%
O=C(O)c1ccc(/C=C/c2ccc3cccc(O)c3n2)cc1 | 0.562µM* | -34.0 | 6.5% | 2.8 | 2.82µM*
CCOc1ccc(NC(=S)N(CC)Cc2ccccc2)cc1 | 0.4% | -0.1 | . | 0.6 | 14.1µM*
O=C(NCc1ccccc1Cl)C1CCC(CNc2nc(=S)[nH]c3ccccc23)CC1 (stereo unspecified) | -4.4% | 0.4 | -4.6% | 0.7 | -42.5%
N#CCCN(Cc1ccccc1)C(=S)Nc1ccc(F)cc1 | -7.4% | ? | 2.7% | 0.5 | 0.2%
CC1CCN(C(=S)NC(=O)c2cccc([N+](=O)[O-])c2)CC1 | 0.631µM* | 26.7 | 0.2% | 1.9 | 0.708µM*
COc1cccc(-n2nnnc2S(C)(=O)=O)c1 | 5.01µM* | 10.7 | -10.3% | 1.6 | 3.16µM*
NC(=O)c1nsc(C(=O)N(c2ccccc2)C(C(=O)NC2CCCC2)c2cccs2)c1N (stereo unspecified) | 3.3% | 12.8 | 0.2% | -3.9 | -20.1%
CC(CC(=O)Nc1nccs1)c1ccccc1 (stereo unspecified) | -10.7% | -2.7 | 0.6% | 1.2 | -41.3%
CN(Cc1ccccc1)C(=S)NC(=O)C1CCCCC1 | 15.5% | 1.4 | 13.4% | 17.9 | -3.1%
Cc1cc(C)cc(NC(=S)N2CCN(c3ncccn3)CC2)c1 | ? | 3.0 | -23.6% | 3.0 | 14.1µM*
COc1ccc(C)cc1NC(=O)Nc1ccc2c(c1)CCC2 | 0.8% | -19.7 | 8.4% | 0.9 | 2.2%
SMILES | Gal4-VP16 FLuc | TRPV1 PAM | uPA surface inh | TRPV1 agonist | RORgamma inh
COc1ccc(/C=C/C(=O)Nc2cc(C)nn2-c2nc3ccccc3n2Cc2cccc([N+](=O)[O-])c2)cc1 | -1.7% | -18.3 | 4.4% | -2.3 | 1.9%
Cc1cc2c(c(=O)n1Cc1ccccc1)C1O[C@](c3ccsc3)(Cc3ccccc31)O2 | -1.4%[10 µM] | i | . | ? | 13.4%[10 µM]
Nc1nc(SCc2ccccc2)c2ncn(C3CCCO3)c2n1 (stereo unspecified) | . | . | -6.9% | . | .
CCOC(=O)C(Sc1nnc(-c2ccncc2)o1)C(C)=O (stereo unspecified) | 4.47µM* | 10.7 | 2.1% | -0.4 | 5.01µM*
CC(C)CC(=O)NC(=S)Nc1ccc(N2CCN(C(=O)c3cccs3)CC2)cc1 | 6.31µM* | 12.7 | -6.8% | 3.2 | 7.08µM*
Cc1ccc(NC2C(=O)NC(=O)NC2=O)cc1 | . | . | 0.1% | . | .
CC(C)n1cc(C(=O)N2CCCC(N3CCN(c4cccc(Cl)c4)CC3)C2)cn1 (stereo unspecified) | 3.7% | 0.3 | 3.5% | 0.8 | 32.3%
CN(C)/C=C/C(=O)c1cccc(Cl)c1 | 10µM* | -3.9 | -6.1% | -0.4 | 11.3%
Cc1ccsc1/C=N/NC(=O)c1cccnc1 | 12.6µM* | -0.7 | -1.3% | -0.3 | ?
O=S(=O)(NCc1ccncc1)c1ccc(Br)s1 | 1.78µM* | ? | -5.2% | 3.5 | -39.3%
COc1ccc(N(C(C)C(=O)N/N=C/c2ccc(OCC(C)C)cc2)S(C)(=O)=O)cc1 (stereo unspecified) | ? | ? | -1.3% | -6.8 | 21.1%
CC1=CC(=O)c2ccccc2C1=O | 7.94µM* | 6.7 | 19.2% | -0.7 | 11.2µM*!
CCOc1cc(NC(=S)Nc2ccc(Cl)cc2)c(OCC)cc1NC(C)=O | ? | 24.7 | . | 3.5 | 11.2µM*
Cc1ccc(S(=O)(=O)NC2=NCN(C(C)C)CN2)cc1 | 1.5% | -9.3 | 2.9% | 2.2 | -26.9%
CCC(=O)N(CCc1ccccc1)Cc1cc2cccc(C)c2[nH]c1=O | 4.2% | 22.1 | 14.6% | 87.8* | -0.7%
Cc1ccccc1/C=C/C1=NCCN1 | . | 0.5 | 3.98µM* | 0.1 | .
Cc1ccccc1NS(=O)(=O)c1ccc(C(=O)N2CCCC(C(F)(F)F)C2)cc1 (stereo unspecified) | . | -5.6 | 4.3% | 7.9 | .
Cn1cc(-c2nc3cnc(Oc4cccc(Cl)c4)nc3n(CCC#N)c2=O)c2ccccc21 | -4.7% | . | . | . | -20.4%
O=C(Nc1ccc(Oc2ccc(NC(=O)Nc3ccccc3Cl)cc2)cc1)Nc1ccccc1Cl | ? | -4.6 | 7.3% | 15.8 | 2.51µM*
CSc1sccc1/C=N/NC(=O)c1ccncc1 | -27.5% | 25.7 | 1.9% | 1.2 | ?
O=C(Nc1nnc(C2=COCCO2)o1)c1cccc(Br)c1 | 0.501µM* | -1.7 | 0.4% | -0.3 | 0.355µM*
Cc1nc(NCc2ccccc2)c2nc(-c3ccccc3)n(CCN3CCOCC3)c2n1 | 2.1% | . | . | . | -14.3%
CC(C)N(C(=O)C(=O)c1cccn1-c1ccccc1C#N)C(C)C | -1.4% | -5.8 | -4.7% | 6.4 | -23.3%
Cc1ccc2c(c1)C(=O)[C@@]1(O)CCN(c3ccccc3)C1=N2 | 7.3% | . | . | . | ?
N=c1c2c(-c3ccccc3)c(-c3ccccc3)n(Cc3ccccc3)c2ncn1CCCn1ccnc1 | 10µM* | 6.6 | -15.4% | 0.3 | 10µM*
